# Sampled rows, rich in hits. Any-hit rate of the full collection: about 5.5%.
# RORgamma inh = qHTS for inhibitors of ROR gamma transcriptional activity. Drosophila S2 Gal4-RORgamma UAS-luciferase reporter, 20 h. 310,000 compounds, 5.4% hits. Potency, µM (series often up to 53.6 µM), for the others: top-dose activity change, negative = inhibition, usual class: inhibitors; further: potency means the concentration at half of the fitted maximal effect; on the % scale 0 is the no-effect control and ±100 the full control effect; nearly all actives have a fitted effect of over 60% in size
#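 Stable Schneider cell line, Gal4 DNA-binding domain fused to ROR gamma, UAS-luciferase. Cmpd 1 hr RT → CuSO4 700 uM final → 20 hr RT → luciferase reagent 10 min → luminescence.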
# VP16 counter = VP16 counterscreen qHTS for inhibitors of ROR gamma transcriptional activity. AID 2546, 2010. Potency, µM (highest dose often 53.6 µM), inactives show at the top dose activity, negative = inhibition, most hits filed as inhibitors. 310,000 compounds, 3.5% hits. Drosophila S2 Gal4-VP16 UAS-luciferase, luminescence, 20 h;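 further: Gal4-VP16 expression switched on by copper sulfate through the metallothionein promoter; potency means the concentration at half of the fitted maximal effect; on the % scale 0 is the no-effect control and ±100 the full control effect; nearly all actives have a fitted effect of over 50% in size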
# MBNL1-CUG inh = qHTS Assay for Inhibitors of MBNL1-poly(CUG) RNA binding | AID 2675, 2010 | Muscleblind-like protein 1 (Homo sapiens), Q9NR56 | Potency, µM (top dose mostly 57.5 µM), for inactives: top-dose activity change, negative = inhibition, actives largely listed as inhibitors | 280,000 compounds, 0.036% hits | TR-FRET MBNL1-His/biotin-(CUG)12 binding, 665/545 ratio; active means well fitted inhibition curve with a large enough effect in the signal ratio, with a control signal flat, not every such curve was filed as active; inconclusive means small, poorly fitted or top-dose-only effect, or effect the other way, or a change in a side signal; inactive means no such curve, though single readings can be large or run the other way; the % refers to the signal ratio; further: potency means the concentration at half of the fitted maximal effect; on the % scale 0 is the no-effect control and ±100 the full control effect
#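 Compounds (final 92 nM to 58 uM) are added to His-tagged MBNL1 and biotin-(CUG)12, then terbium anti-His antibody and streptavidin-XL665 (5 nM final). After 60 min at room temperature, the 665/545 nm ratio is read.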
# Six1-Eya2 blk = qHTS Assay for Inhibitors of the Six1/Eya2 Interaction | AlphaScreen GST-Six1/His-Eya2 binding, biochemical; active compounds read low | activity change, % (concentration not given with the values) | 360,000 compounds, 0.56% hits | AID 651725, 2012; in the data active means activity change below about -65%; inconclusive means mostly about -30% to -63%; further: on the % scale 0 is the no-effect control and ±100 the full control effect
#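 Six1/Eya2 binding was read as AlphaScreen signal after compounds were pinned into GST-Six1 plus His-tagged Eya2 (5X stock 250/500 nM) in pH 8.0 Tris/NaCl/TCEP buffer, beads added, then incubated 1 h, 37 C, dark.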
# CBFb RUNX1 block = qHTS Assay for Compounds Blocking the Interaction Between CBF-beta and RUNX1 for the Treatment of Acute Myeloid Leukemia; 230,000 tested, under 10 active; Potency, µM (doses to about 59.8 µM), inactives show top-dose activity, negative = inhibition, usual class: inhibitors; AlphaScreen CBFb-His/RUNX1-biotin binding, biochemical; further: % of control where 0% means no effect
# Target sequence (Q01196 whole entry, looked up): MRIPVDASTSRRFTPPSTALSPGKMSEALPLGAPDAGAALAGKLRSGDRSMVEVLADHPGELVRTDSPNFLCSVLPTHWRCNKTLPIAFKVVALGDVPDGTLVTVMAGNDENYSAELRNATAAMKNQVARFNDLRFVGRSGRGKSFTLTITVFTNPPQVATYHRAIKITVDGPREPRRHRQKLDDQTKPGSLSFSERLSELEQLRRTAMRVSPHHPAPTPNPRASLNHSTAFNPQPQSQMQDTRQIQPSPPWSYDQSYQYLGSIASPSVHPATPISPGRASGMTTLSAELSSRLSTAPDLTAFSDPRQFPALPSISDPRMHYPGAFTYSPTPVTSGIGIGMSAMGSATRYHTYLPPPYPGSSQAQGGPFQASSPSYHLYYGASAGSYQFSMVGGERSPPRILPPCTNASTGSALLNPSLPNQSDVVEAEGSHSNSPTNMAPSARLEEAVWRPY
# Target sequence (Q13951 whole entry, looked up): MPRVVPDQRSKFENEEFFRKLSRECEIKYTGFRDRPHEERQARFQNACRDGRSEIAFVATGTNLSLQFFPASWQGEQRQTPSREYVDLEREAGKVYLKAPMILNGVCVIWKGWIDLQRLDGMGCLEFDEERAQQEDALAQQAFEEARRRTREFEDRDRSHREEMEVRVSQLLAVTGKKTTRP
#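 Interaction loss through any mechanism counts as activity. Pre-formed complex of His-CBF-beta and biotin-RUNX1 (30 nM apiece) is incubated with compound 15 min, then with 50 ng nickel and 50 ng streptavidin beads for 90 min before AlphaScreen detection.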
# CtBP-E1A inh = qHTS Assay for Inhibitors of the CtBP/E1A Interaction | AlphaScreen GST-E1A/His-CtBP binding, 1536-well; active compounds read low | 340,000 compounds, 0.49% hits | AID 651724, 2012 | CtBP / adenovirus E1A interaction (AlphaScreen) | activity change, % (no concentration beside the values); in the data active means activity change below about -65%; inconclusive means mostly about -30% to -63%; further: on the % scale 0 is the no-effect control and ±100 the full control effect
#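 Protein mix (5X: 125 nM each GST-E1A, His-CtBP) was incubated with pinned compound 2 h at 37 deg C in dark, in 50 mM Tris pH 8.0 buffer with 300 mM NaCl. Glutathione donor and nickel acceptor beads followed; AlphaScreen signal read after 1 h.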
# Starred values were filed as active, the others as inactive; ? = inconclusive; . = not tested or not shown; [ ] = dose if it differs, or a comment. Unless noted, the call rests on the fitted dose curve; in most records, active means well fitted curve in the direction sought with a large enough effect; inconclusive means small, poorly fitted or top-dose-only effect, or another doubt; inactive means no such curve, though single readings can be large; an effect the other way counts as inactive or inconclusive.
SMILES,RORgamma inh,VP16 counter,MBNL1-CUG inh,Six1-Eya2 blk,CBFb RUNX1 block,CtBP-E1A inh
COc1ccccc1-c1cnc2c(c1)C(=O)N([C@@H](C)CO)C[C@H](C)[C@H](CN(C)C)O2,.,.,.,3.4,.,-3.7
Cn1cccc1/C=N/n1c(-c2ccccc2)n[nH]c1=S,14.1µM*,?,7.6%,-12.5,-6.0%,-11.8
Cc1ccccc1-n1c(=S)[nH]c2nc3c(cc2c1=O)COC(C)(C)C3,5.01µM*,11.2µM*,1.7%,1.2,5.6%,-8.5
Cc1cc(Cl)ccc1NC(=S)Nc1ccccn1,1µM*,1.26µM*,10.3%,-3.0,3.0%,-1.8
CCCOc1ccccc1/C=C1\SC(N2CCCCC2)=NC1=O,11.9%,21.2%,13.3%,3.9,.,2.1
COC(=O)C1C(OC)=CC(=O)C2CCCCC21 (centres undefined),.,.,.,1.1,.,8.7
COc1ccc(CNC(=O)c2nc(S(=O)(=O)Cc3ccccc3)ncc2Cl)cc1,5.62µM*,3.55µM*,-0.6%,-28.3,.,.
Nc1ccc(-c2nc3cc(N)ccc3s2)cc1,7.94µM*,?,?,1.3,3.7%,2.6
COc1ccc(OC)c(Nc2nc(-c3sc(NC(=O)C(C)(C)C)nc3C)cs2)c1,?,11.2µM*,56.6%,-28.6,?,?
COc1ccc(CCN(Cc2ccccn2)C(=S)Nc2ccccc2F)cc1OC,12.6µM*,-4.1%[10 µM],-2.1%,0.2,4.1%,3.6
C/C(=N\NC(=O)COc1ccc(C(C)(C)C)cc1)c1ccc2c(c1)OCCO2,-5.5%,-21.9%,1.7%,-13.0,-0.8%,-0.2
NNC(=O)C1COc2cc3ccccc3cc2O1 (centres undefined),-38.8%,-13.6%,15.5%,3.5,.,-1.9
O=C(N/N=C/c1c[nH]c2ccccc12)c1sc2ccccc2c1Cl,?,?,-3.2%,-12.5,?,-1.1
O=C(NC(=S)Nc1ccccc1F)c1ccc(Br)o1,4.47µM*,?,1.3%,0.1,-11.2%,.
NNc1nc2c(Cl)ccc(Cl)c2s1,11.2µM*,17.8µM*,.,-6.7,11.3%,-3.6
COc1ccc(-c2sc(C(=O)c3ccc(Cl)cc3Cl)cc2CC(=O)O)cc1,13.1%,0.3%,205.3%,0.8,.,7.3
Clc1ccc(CNc2ccc3nnc(-c4ccccc4)n3n2)cc1,20.9%,-2.2%,-15.0%,-2.8,0.1%[2.36 µM],-2.2
CN(C)CCCNc1nc2sc3c(c2c(=O)n1CCc1ccccc1)CCCCC3,-31.5%,-10.0%,.,-12.5,2.3%,0.0
CCn1cc(/C=N/NC(=O)c2ccc(C#N)cc2F)c2ccccc21,-140.0%,10µM*,13.3%,-0.8,-1.4%,0.3
CC(C)Oc1ccc(CNC(=S)N/N=C/c2ccc([N+](=O)[O-])cc2)cc1,2.51µM*,3.16µM*,0.4%,-23.1,-6.5%,-10.8
Cc1[nH]n(-c2ccccc2)c(=O)c1C(=O)c1ccc(Cl)cc1,11.2µM*,6.0%,-8.1%,-9.4,1.1%,-4.0
CCOC(=O)N1CCN(C(=O)CNC(=O)c2ccc(Br)cc2)CC1,-1.1%,-9.9%,0.1%,3.6,.,5.4
CCOC(=O)N1CCC2(CC1)C(C#N)=C(N)Oc1c2sc2nc(C)cc(C)c12,8.91µM*,?,-4.5%,-14.3,-0.6%,-16.6
COc1ccc(/C=C/c2c([N+](=O)[O-])c(=O)n(C)c(=O)n2C)cc1OC,7.7%,6.8%,13.8%,19.6,2.0%,48.3
COc1ccc(-n2c(Cc3cccn3C)nnc2SCC(=O)Nc2ccc(C)c(Cl)c2)cc1,?,11.2µM*,0.6%,-14.3,-1.1%,-10.6
SMILES,RORgamma inh,VP16 counter,MBNL1-CUG inh,Six1-Eya2 blk,CBFb RUNX1 block,CtBP-E1A inh
Cc1ccc(NC(=S)Nc2cccc3cnccc23)c(C)c1,15.8µM*,-25.9%,?,6.0,-0.6%,3.9
CCCCc1c(-c2ccccc2F)ncn1CCc1ccccc1OC,.,.,.,-18.5,.,-2.1
COc1ccc(NC(=O)CC2C(=O)N(c3ccc(F)cc3)C(=S)N2NC(=O)c2ccccc2)cc1 (centres undefined),12.6µM*,?,0.9%,3.1,-4.8%,7.1
N#CC1=C(S)N=C(N)C(c2nc(-c3ccccc3)cs2)C12CCCCC2 (centres undefined),10µM*,?,5.2%,-11.4,?,-13.7
CCOC(=O)c1cc(-c2csc(Nc3c(C)cc(C)cc3C)n2)on1,2.4%,-9.8%,.,17.0,-2.5%,7.4
O=C(CCNC(=O)C1CCN(S(=O)(=O)c2ccccc2)CC1)NCc1cccnc1,.,.,.,11.9,.,0.0
CCc1nnc(NC(=O)c2ccc(OC)cc2)s1,7.94µM*,-21.6%[10 µM],2.3%,-1.9,-1.4%,1.9
CCOc1ccc(CNC(=O)C2CCN(c3nnc(C)c4c(C)n(-c5ccc(C)cc5)nc34)CC2)cc1,?,?,15.6%,-6.5,.,.
O=C(NC(=S)N1CCN(C/C=C/c2ccccc2)CC1)c1c(F)cccc1F,1.26µM*,2.82µM*,.,0.9,5.7%,-0.3
CCCN(CC1CC1)c1nc(N)c(C#N)c(CC#N)c1C#N,15.8%,0.9%,-1.6%,-0.9,10.2%,3.1
CCn1c(NCc2ccc(N(C)C)cc2)nc2ccccc21,-25.2%,0.0%,-2.6%,-23.2,-4.8%,-26.1
CC1=C/C(=N\NC(=O)c2ccc(O)cc2)CC1,12.6µM*,?,-2.9%,4.3,1.3%,-11.5
Nc1ccc(N=Nc2ccccc2)c2ccccc12,-1.9%,-2.3%,12.9%,-15.5,.,-24.9
CCOC(=O)C(C(=O)N(C)C)c1ncc(C(F)(F)F)cc1Cl (centres undefined),-1.3%,-3.1%,2.4%,2.3,4.5%,-5.8
O=C(NNc1nc2c(F)cccc2s1)C1=COCCO1,11.2µM*,-27.5%,0.0%,2.3,-0.9%,6.1
CC(C)C[C@@H](CC(=O)N[C@@H](CCC(=O)O)CC(=O)O)NC(=O)[C@@H]1CNCC[C@H]1NC(=O)C[C@H](CCCN)NC(=O)C[C@H](Cc1c[nH]c2ccccc12)NC(=O)[C@@H]1CNCC[C@H]1N,-19.0%,-15.4%,.,.,-10.3%,.
CNC(=S)N/N=C(\C)c1ccc2c(c1)OCCO2,2.82µM*,8.91µM*,-11.5%,-8.3,-17.3%,-12.9

# Assay outcomes as filed in PubChem BioAssay.
